± gives the standard deviation.
System: MILI (PIWIL2) piRISC loaded with L1MC piRNA (26 nt)
Test: pre-steady-state target cleavage rate (min^-1); guide: L1MC piRNA 5'p-UAACUAAAUACUAUGCAAGCUGUAGG; MIWI and MILI are mouse PIWI proteins and EfPiwi is from a freshwater sponge; tags in brackets are library labels; higher = faster piRNA-guided slicing of the target
Settings: auxiliary factor: 500 nM mouse GTSF1
Procedure, shortened: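 Cleave-'n-Seq measured uncleaved targets by sequencing after a transcribed, DNA-blocked target RNA library […] was mixed with 1 nM active affinity-purified piRISC holding one synthetic guide, with or without 500 nM GTSF1 partner protein, at 33 °C in HEPES–potassium acetate buffer for 0–8 or 0–960 min. Counts were normalised to depth and to weakly complementary targets, three trials were pooled, and k3 was capped at 0.0001 min^-1. A burst-and-steady-state fit gave the pre-steady-state cleavage rate.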
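Note: 1 nM active piRISC with 0.1 nM target library at 33 °C single turnover.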

Row | Sequence | pre-steady-state target cleavage rate
1 | UCCUGGUACAGCAUGCUUAGUAUUUAGUUA | 0.208 ± 0.025
2 | UCCUGGAUGUCUUUGCAUAGUAUUUAGUUA | 0.119 ± 0.015
3 | UCCUGCUACAGCUUGCAUAGUAUUUGGUUA | 0.27 ± 0.029
4 | UCCUCCUAAGCUUGCAUAGUAUUUAGUUA | 0.23 ± 0.015
5 | UCCUGGUACAGCUGCAUAGUAUUUAGUUA | 0.23 ± 0.016
6 | UCCUGGUACAGCUUUGCAUAGUAUUUAGUUA | 0.185 ± 0.018
7 | UCCUGCUACUCCUUGCAUAGUAUUUAGUUA | 0.262 ± 0.015
8 | UCCUGCUACAGGUUGCAUAGUAUAUAGUUA | 0.305 ± 0.036
9 | UCCUGGUACUGCAUGCAUAGUAUUUAGUUA | 0.222 ± 0.02
10 | UCCUGGAUCAGGUUGCAUAGUAAUUAGUUA | 0.152 ± 0.015
11 | UCCUGGUAGAGCUUGGAUAGUAUUUAGUUA | 0.15 ± 0.0091
12 | UCCUCCUACAGCUUGCAUACUAUUUAGUUA | 0.088 ± 0.013
13 | UCCUGGAACAGCUUGCAUAGUAUUUUAGUUA | 0.241 ± 0.02
14 | UCCUCCUUCAGCUUGCAUAGUAUUAAGUUA | 0.155 ± 0.022
15 | UCCUCCUACAGCUUGCAAAGUAAUUAGUUA | 0.116 ± 0.012
16 | UCCUGCUACAGCUUGGAUAGUAUAUAGUUA | 0.222 ± 0.026
17 | UCCUGCUACAGCUUGCAUUGUAUUUUGUUA | 0.159 ± 0.024
18 | UCCUCCUAAAGCUUGCAUAGUAUUUAGUUA | 0.157 ± 0.019
19 | UCCUGGUAAAGCUUGCAUAGUAUUUAGUUA | 0.183 ± 0.017
20 | UCCUGGAUCAGCAUGCAUAGUAUUUAGAAA | 0.126 ± 0.018

Row | Sequence | pre-steady-state target cleavage rate
21 | UCCUGCUACAGGUUGCAUAGUAAUUAGUUA | 0.216 ± 0.032
22 | UCCUGCUAGAGCUUGCUUAGUAUUUAGUUA | 0.162 ± 0.01
23 | UCCUCCUACAGCUUGCUUAGUUUUUAGUUA | 0.0513 ± 0.01
24 | UCCUGGAUCAGCUUGCAUAGUAGUUAGUUA | 0.201 ± 0.016
25 | UCCUCCUACUGCUUGCAUAGUUUUUAGUUA | 0.0525 ± 0.0085
26 | UCCUGGAACAGCUUGCAUUGUAUUUAGUUA | 0.18 ± 0.014
27 | UCCUGGUACAGCUUGCAUAGUAUUUAGUUUA | 0.375 ± 0.028
28 | UCCUGCAACAGCUAGCAUAGUAUUUAGUUA | 0.289 ± 0.02
29 | UCCUGGAACAGGUUGCAAAGUAUUUAGUUA | 0.144 ± 0.013
30 | UCCUGGAUCAGCUUGCAUAGUACUUAGUUA | 0.237 ± 0.018
31 | UCCUGGAUGAGCUGUGCAUAGUAUUUAGUUA | 0.191 ± 0.013
32 | UCCUGGAUGAGCUUGCAUGGUAUUUAGUUA | 0.195 ± 0.023
33 | UCCUGGAUCAGCUUGCAUAGUAUUUAUUUA | 0.0819 ± 0.017
34 | UCCUGGUACAGCUUGCAUAGUAUUUAGUAA | 0.283 ± 0.036
35 | UCCUGGAUGUGCUGGCAUAGUAUUUAGUUA | 0.118 ± 0.012
36 | UCCUGGUACAGCUUGGAUAGUAUUUAGUUA | 0.206 ± 0.024
37 | UCCUCCUACAGCUUGCAUAGUAUUUUGUUA | 0.177 ± 0.023
38 | UCCUGGUACAGCUUGCAUAGUCUUUAGUUA | 0.152 ± 0.025
39 | UCCUGCUACAGCUUGGAUUGUAUUUAGUUA | 0.0899 ± 0.011
40 | UCCUGGAACAGCUAGCAUAGUAUUAAGUUA | 0.192 ± 0.015

Source: the supplement of paper PMC10338343
